Data on 6 compounds can be found in PubChem BioAssay (Tox21).

The nature of test [1]: qHTS assay to identify small molecule antagonists of the estrogen related receptor (ERR) signaling pathway from Tox21 library - cell viability counter screen (AID 1224834). Further: nearly all actives have a fitted effect of over 30% in size. The gist of the method: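 Viability readout (CellTiter-Fluor fluorescence, 30 min at 37 C) multiplexed with the ERR assay; cells treated 17.5 h at 37 C with compounds delivered in DMSO.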
For orientation: Quantitative high-throughput screening tests each substance at several concentrations.

Test [2] deals with Nuclear receptor subfamily 1 group I member 3 (Homo sapiens) (UniProt Q14994). In words: qHTS assay to identify small molecule antagonists of the constitutive androstane receptor (CAR) signaling pathway (AID 1224838).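 Further: HepG2 cells stably expressing hCAR with CYP2B6 luciferase reporter stimulated by CITCO; nearly all actives have a fitted effect of over 40% in size.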 Further: potency means the concentration at half of the fitted maximal effect. The gist of the method:
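Quantitative HTS in double-stable HepG2-CYP2B6-hCAR cells. After 4 h plating, cells get compound (15 concentrations) and CITCO at 50 nM final, incubate 24 h at 37 C, then ONE-Glo luminescence is read.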

The nature of test [3]: qHTS assay to identify small molecule antagonists of the estrogen related receptor signaling pathway with the pleiotropic PPARgamma coactivator (PGC) from Tox21 10K library - cell viability counter screen (AID 1224840; active means well fitted cell-killing curve with a large enough effect in the repeat runs, not every such curve was filed as active; further: nearly all actives have a fitted effect of over 40% in size). The gist of the method:
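Compounds in DMSO, alongside positive and negative controls, were pinned onto PGC/ERR cells (2,000 per well). Exposure lasted 17.5 hours at 37 C, followed by a 30-minute CellTiter-Fluor incubation and fluorescence reading.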

Test [4] can be described thus: qHTS assay to identify small molecule agonists of the hypoxia (HIF-1) signaling pathway - cell viability counter screen (AID 1224844; calls by dose curve; further: nearly all actives have a fitted effect of over 50% in size). The essentials: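 Luminescent ATP content (CellTiter-Glo, 30 min, room temperature) served as the viability measure in HRE-bla ME-180 cells exposed to compounds for 17 hrs in low-serum medium (0.5% dialyzed FBS).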
Test [5] in a line: qHTS assay to identify small molecule agonists of H2AX (AID 1224845; active means well fitted activation curve with a large enough effect in the signal ratio in the repeat runs, not every such curve was filed as active; the % refers to the signal ratio). The gist of the method: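 Wild-type CHO-K1 cells, plated overnight, exposed 3hr at 37C to 15 concentrations (0.76% DMSO final). Lysed, then HTRF anti-pH2AX (S139) cryptate and anti-H2AX-d2 antibodies, 24 hr room temperature; 665/620 nm emission read.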
Test [6] is described as follows: qHTS assay to identify small molecule agonists of the hypoxia (HIF-1) signaling pathway (AID 1224846; active means well fitted activation curve with a large enough effect in the signal ratio in the repeat runs, not every such curve was filed as active; the % refers to the signal ratio). The gist of the method:
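Measured by blue/green FRET after loading CCF4-AM: beta-lactamase expressed from a hypoxia response element in ME-180 cells. Test agents were delivered in DMSO and left 17 hrs; cells had been plated 5 hrs earlier in low-serum (0.5% dialyzed FBS) medium.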

Test [7] in a line: qHTS assay to identify small molecule agonists of H2AX - cell viability counter screen (AID 1224847; calls by dose curve; further: top concentration of the series differs between compounds; nearly all actives have a fitted effect of over 30% in size). The essentials: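 CHO-K1 cells plated overnight at 37C, then exposed 3 h at 37C to compounds at 15 concentrations (0.76% DMSO final). Viability by CellTiter-Glo luminescence after 30 min at room temperature.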
A short description of test [8]: qHTS RealTime-Glo MT Cell Viability Assay in HepG2 cells - 24 hour (AID 1224867). Further: nearly all actives have a fitted effect of over 50% in size. The gist of the method:
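Viability was tracked continuously by NanoLuc luminescence from prosubstrate reduced by living HepG2 cells, at successive time points over 40 h of compound exposure. Cells with reagent were preincubated 5 h at 37 °C before compound addition.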

A short description of test [9]: qHTS RealTime-Glo MT Cell Viability Assay in HEK293 cells - 32 hour (AID 1224868). Further: nearly all actives have a fitted effect of over 50% in size. Further: potency means the concentration at half of the fitted maximal effect. On activity change, negative = cytotoxic: top concentration of the series differs between compounds. The essentials: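 Viability tracked continuously by luminescence as live cells reduce a prosubstrate for NanoLuc; HEK293 cells preincubated 5 h, compound-treated at 37 C, and read at 0, 8, 16, 24, 32 and 40 h.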
Test [10] can be described thus: qHTS RealTime-Glo MT Cell Viability Assay in HepG2 cells - 40 hour (AID 1224870). Further: nearly all actives have a fitted effect of over 50% in size. The essentials:
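HepG2 cells (600/well) mixed with RealTime-Glo MT reagent, settled 5 h at 37 C/5% CO2 before compound addition. Nonlytic NanoLuc luminescence from viable-cell prosubstrate reduction read repeatedly during 40 h treatment at 37 C.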

Test [11] is described as follows: qHTS assay to identify small molecule antagonists of the constitutive androstane receptor (CAR) signaling pathway - cell viability counter screen (AID 1224837). Further: nearly all actives have a fitted effect of over 45% in size. The essentials:
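Fluorescence from CellTiter-Fluor served as the viability signal. Human hepatoma HepG2 cells stably bearing hCAR and CYP2B6-2.2kb received compound plus CITCO (50 nM final) for 23 hr.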

Test [12] has as its target Nuclear receptor subfamily 1 group I member 3 (Homo sapiens) (UniProt Q14994). The test can be described thus: qHTS assay to identify small molecule agonists of the constitutive androstane receptor (CAR) signaling pathway (AID 1224839). Further: nearly all actives have a fitted effect of over 15% in size. Further: potency means the concentration at half of the fitted maximal effect. The gist of the method:
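HepG2 cells stably co-transfected with hCAR and a CYP2B6-2.2kb luciferase reporter; compounds at 15 concentrations with 0.75 uM PK11195 present. After 24 hr at 37 C, luciferase read by ONE-Glo luminescence.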

The target of test [13] is Thyrotropin receptor (Homo sapiens) (UniProt P16473). The test can be described thus: qHTS assay to identify small molecule agonists of the thyroid stimulating hormone receptor (TSHR) signaling pathway (AID 1224843; calls by dose curve; further: nearly all actives have a fitted effect of over 45% in size; further: potency means the concentration at half of the fitted maximal effect). The essentials: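 Steps: seed 800 TSHR-HEK293 cells per well; add test compound and hold 30 min at ambient temperature; dispense cAMP-d2 then anti-cAMP cryptate; incubate 1 h at ambient; measure fluorescence intensity.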

Test [14] is described as follows: A CellTox Green Cytotoxicity Assay to monitor cytotoxicity in HEK293 cells - 0 hour (AID 1224869). Further: nearly all actives have a fitted effect of over 50% in size. The gist of the method: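 Each value comes from one timepoint of a single continuous run in which HEK293 cells with CellTox Green were exposed to compound for up to 40 h at 37 C, dye fluorescence rising with cell death.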
Test [15] can be described thus: qHTS assay to identify small molecule agonists of the constitutive androstane receptor (CAR) signaling pathway - cell viability counter screen (AID 1224836). Further: nearly all actives have a fitted effect of over 45% in size. The gist of the method: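 HepG2 cells stably carrying hCAR and a CYP2B6-2.2kb reporter; 15-concentration compounds plus PK11195 (final 0.75 uM), 23 hr at 37 C/5% CO2. Viability read by CellTiter-Fluor fluorescence.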

Test [16] is described as follows: qHTS assay to identify small molecule antagonists of the estrogen related receptor (ERR) signaling pathway from Tox21 library (AID 1224848). Further: nearly all actives have a fitted effect of over 50% in size. The essentials: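 Luminescent reporter read-out (ONE-Glo) from NTP's ERR cell line after 18 h treatment at 37 C with DMSO-dissolved Tox21 compounds; cells pre-plated 6 h beforehand at 2,000 per well.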
Test [17] can be described thus: qHTS assay to identify small molecule agonists of the estrogen related receptor (ERR) signaling pathway from Tox21 library (AID 1224849; calls by dose curve; further: nearly all actives have a fitted effect of over 15% in size). Particulars: ERR reporter cell line, ONE-Glo luciferase, 18 h; at 42.5 µM (top of the series). The essentials:
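We plated ERR reporter cells, waited 6 h, added compounds in DMSO by pin tool and incubated them 18 h at 37 C. ONE-Glo was then added and luminescence read after 30 min.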

“And” between values parts separate entries of the source, which are not always exact repeats. Equal entries are not always repeated. Records with an inconclusive call do not appear. A structure can be active in one record and inactive in another. The source made the active and inactive calls. Unless noted, the call rests on the fitted dose curve; in most records, active means well fitted curve in the direction sought with a large enough effect in the repeat runs; inconclusive means weak or mixed curves; inactive means no such curve, though single readings can be large; an effect the other way counts as inactive or inconclusive.
On the % scale 0 is the no-effect control and ±100 the full control effect.

Sequence of Nuclear receptor subfamily 1 group I member 3 (Homo sapiens) (Q14994 whole entry, looked up): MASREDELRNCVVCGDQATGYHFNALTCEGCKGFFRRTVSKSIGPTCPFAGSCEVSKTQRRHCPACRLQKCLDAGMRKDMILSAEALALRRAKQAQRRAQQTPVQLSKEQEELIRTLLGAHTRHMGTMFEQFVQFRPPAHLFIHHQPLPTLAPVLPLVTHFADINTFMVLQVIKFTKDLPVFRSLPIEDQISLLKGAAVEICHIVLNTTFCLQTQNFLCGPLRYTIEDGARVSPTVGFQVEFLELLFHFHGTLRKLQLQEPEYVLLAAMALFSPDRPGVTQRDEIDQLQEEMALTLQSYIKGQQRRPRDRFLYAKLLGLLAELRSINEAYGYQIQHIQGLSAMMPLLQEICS
Sequence of Thyrotropin receptor (Homo sapiens) (P16473 whole entry, looked up): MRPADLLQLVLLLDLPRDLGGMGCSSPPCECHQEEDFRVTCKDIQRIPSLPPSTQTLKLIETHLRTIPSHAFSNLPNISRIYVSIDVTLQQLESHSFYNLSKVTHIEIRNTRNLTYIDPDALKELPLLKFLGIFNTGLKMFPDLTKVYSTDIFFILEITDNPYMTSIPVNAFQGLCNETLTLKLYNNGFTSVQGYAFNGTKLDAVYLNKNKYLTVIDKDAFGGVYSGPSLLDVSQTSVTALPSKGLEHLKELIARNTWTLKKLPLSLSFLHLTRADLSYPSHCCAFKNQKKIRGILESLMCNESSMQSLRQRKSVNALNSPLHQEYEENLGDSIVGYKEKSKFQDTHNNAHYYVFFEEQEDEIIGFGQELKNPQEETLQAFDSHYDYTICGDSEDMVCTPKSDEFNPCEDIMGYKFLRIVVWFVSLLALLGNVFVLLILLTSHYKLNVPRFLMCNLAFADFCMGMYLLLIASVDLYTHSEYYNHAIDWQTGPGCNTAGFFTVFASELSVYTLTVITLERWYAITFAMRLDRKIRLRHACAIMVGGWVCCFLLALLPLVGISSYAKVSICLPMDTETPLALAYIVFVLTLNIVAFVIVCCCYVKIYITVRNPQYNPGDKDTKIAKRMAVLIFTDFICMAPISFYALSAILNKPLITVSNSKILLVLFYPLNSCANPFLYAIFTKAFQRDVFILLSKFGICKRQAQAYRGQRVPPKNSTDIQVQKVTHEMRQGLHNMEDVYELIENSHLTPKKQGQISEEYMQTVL

In the case of `CCCCCCCCCCCCN=C(N)N`, the viability change, negative = cytotoxic in test [1] was 1.13% [at 3.27 µM] (inactive); in test [3] it was 2.19% [at 3.27 µM] (inactive). In test [2], the activity, negative = inhibition was 9.02% [at 3.26 µM] (inactive). The activity change, negative = cytotoxicity in test [4] is -8.49% [at 2.72 µM] (inactive); in [7] it was -0.757% [at 5.43 µM] (inactive); in test [8], -4.51% [at 2.72 µM] (inactive). In test [5], the activation (H2AX phosphorylation) is -1.39% [at 5.45 µM] (inactive). Further, the activation in test [6] was 0.622% [at 2.67 µM] (inactive). In addition, the Potency in [9] is 1.2 µM (active). Further, the activity change, negative = cytotoxic in test [10] is 1.81% [at 2.72 µM] (inactive).
In the case of `Nc1cccc2ccccc12`, the Potency entry in test [1], in [11], in [2], in [3], in test [13] and in test [4] was “inactive” throughout. The Potency entry in test [5], in test [7], in test [8], in [9], in [14] and in test [10] was “inactive” in each case. In addition, the Potency in [12] is 30.8 µM (active) and 61.1 µM (active). In test [6], the outcome was inactive.
On to `Cc1cccc(C)c1NC1=NCCCS1`, for which the Potency result in test [1], in test [15], in test [11], in test [13], in test [4] and in test [5] was “inactive” each time. The Potency entry in test [7], in test [16], in test [8], in test [9], in test [14] and in test [10] was “inactive” each time. For the same compound, the activity change, positive = activation in test [17] is 4.81% (inactive).
On to `CCC1(CCC(C)C)C(=O)NC(=O)NC1=O`, for which the Potency result in test [1], in test [15], in [2], in test [12], in test [3] and in test [4] was “inactive” throughout. Also, the Potency result in [5], in test [7], in test [8], in [9], in [14] and in test [10] was “inactive” each time. In test [6], the compound was classed as inactive.
Turning to `CCCN(CCC)c1c([N+](=O)[O-])cc(C(C)C)cc1[N+](=O)[O-]`, the Potency result in test [1], in [11], in test [4], in test [5], in test [7] and in test [8] was “inactive” each time. Further, the Potency result in test [9], in test [14] and in [10] was “inactive” throughout. The Potency result in test [2] was “inactive and 1 nM (active)”; in test [12], 33.6 µM (active) and inactive; in [13] it was 6.71 µM (active) and 12.2 µM (active). Moreover, the compound was called inactive in [6].
Take `CCC(=O)O[C@@H]1C=C2CCC3C(CCC4(C)C3CC[C@@H]4OC(=O)CC)C2CC1` (stereo partly drawn): the Potency result in [1], in test [11], in [3], in test [13], in test [5] and in test [7] was “inactive” each time. Besides, the Potency result in test [9], in test [14] and in test [10] was “inactive” throughout. The outcome in test [6] was inactive.
